The list shows a part of the results. Activity calls are given as the source filed them.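 How the source made its calls, unless noted: active means mean inhibition above about 50% in the one-dose retest (limit read from the data); inactive means the rest.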
Tests used:
[1] = target: Sentrin-specific protease 8 (Homo sapiens) (UniProt Q96LD8); assay: human SENP8 peptidase blockers, hit retest – biochemical, luminescence, single concentration, confirmation (AID 488912;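 active means mean inhibition across replicates above about 50%, limit read from the data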); settings: Recombinant SENP8, Z-RLRGG-aminoluciferin luminescence, 60 min; at 12.5 µM; active compounds read high
[2] = target: Sentrin-specific protease 6 (Homo sapiens) (UniProt Q9GZR1); assay: inhibition of human SENP6 catalytic domain – biochemical, luminescence, single concentration, confirmation (AID 488915); settings: recombinant SENP6, Z-RLRGG-aminoluciferin luminescence; at 12.5 µM; active compounds read high
[3] = target: Sentrin-specific protease 7 (Homo sapiens) (UniProt Q9BQF6); assay: human SENP7 peptidase blockers, hit retest – biochemical, luminescence, single concentration, confirmation (AID 488917); settings: recombinant SENP7, Z-RLRGG-aminoluciferin luminescence, 40 min; at 12.5 µM; active compounds read high
Caspase-3 (Homo sapiens) = Caspase-3 (Homo sapiens) (UniProt P42574); assay: human caspase-3 activity blockade, out-of-family – biochemical, single concentration, selectivity assay for SENP inhibitor project, confirmation (AID 488918;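 active means mean inhibition above about 50%, limit read from the data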;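 further: plate controls were enzyme with DMSO for no effect and wells without caspase-3 for full effect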); settings: purified caspase-3, Z-DEVD-aminoluciferin luminescence, 60 min; at 12.5 µM; active compounds read high
[4] = Ultra-Glo luciferase signal interference – biochemical, single concentration, SENP8 reaction pre-completed, artefact control for SENP inhibitor project, confirmation (AID 488919;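 active means mean inhibition above about 50% when retested at one dose, limit read from the data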;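 further: plate controls were DMSO wells with completed reaction for no effect and substrate without enzyme for full effect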); settings: Pre-incubated SENP8/Z-RLRGG-aminoluciferin, luciferase luminescence interference; at 12.5 µM; active compounds read high

Measured: inhibition

Sequence of Sentrin-specific protease 8 (Homo sapiens) (Q96LD8 whole entry, looked up, the tested form may be a part): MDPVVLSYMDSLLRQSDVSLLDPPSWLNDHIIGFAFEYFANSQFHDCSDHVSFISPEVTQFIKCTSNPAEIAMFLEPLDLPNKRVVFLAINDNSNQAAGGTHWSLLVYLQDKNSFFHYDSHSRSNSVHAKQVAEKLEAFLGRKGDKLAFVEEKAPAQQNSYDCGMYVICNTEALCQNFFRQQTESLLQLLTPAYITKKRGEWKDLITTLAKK
Sequence of Sentrin-specific protease 7 (Homo sapiens) (Q9BQF6 706-1050 limits assumed): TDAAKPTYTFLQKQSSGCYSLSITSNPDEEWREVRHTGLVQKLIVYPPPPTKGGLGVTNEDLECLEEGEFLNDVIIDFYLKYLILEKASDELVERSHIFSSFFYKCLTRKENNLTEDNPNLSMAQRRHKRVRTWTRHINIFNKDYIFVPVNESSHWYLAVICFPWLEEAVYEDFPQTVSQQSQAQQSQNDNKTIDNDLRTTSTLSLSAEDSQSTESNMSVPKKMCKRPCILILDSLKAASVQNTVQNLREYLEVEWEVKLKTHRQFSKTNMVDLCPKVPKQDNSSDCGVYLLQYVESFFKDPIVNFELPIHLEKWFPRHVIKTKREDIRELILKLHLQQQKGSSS
Sequence of Caspase-3 (Homo sapiens) (P42574 28-227 limits assumed): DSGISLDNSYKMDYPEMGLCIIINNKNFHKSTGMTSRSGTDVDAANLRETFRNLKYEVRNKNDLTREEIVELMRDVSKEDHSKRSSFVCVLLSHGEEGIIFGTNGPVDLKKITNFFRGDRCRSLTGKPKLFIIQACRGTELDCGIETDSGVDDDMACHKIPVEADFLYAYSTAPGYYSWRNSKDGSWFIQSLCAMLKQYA
Sequence of Sentrin-specific protease 6 (Homo sapiens) (Q9GZR1 628-1112 limits assumed): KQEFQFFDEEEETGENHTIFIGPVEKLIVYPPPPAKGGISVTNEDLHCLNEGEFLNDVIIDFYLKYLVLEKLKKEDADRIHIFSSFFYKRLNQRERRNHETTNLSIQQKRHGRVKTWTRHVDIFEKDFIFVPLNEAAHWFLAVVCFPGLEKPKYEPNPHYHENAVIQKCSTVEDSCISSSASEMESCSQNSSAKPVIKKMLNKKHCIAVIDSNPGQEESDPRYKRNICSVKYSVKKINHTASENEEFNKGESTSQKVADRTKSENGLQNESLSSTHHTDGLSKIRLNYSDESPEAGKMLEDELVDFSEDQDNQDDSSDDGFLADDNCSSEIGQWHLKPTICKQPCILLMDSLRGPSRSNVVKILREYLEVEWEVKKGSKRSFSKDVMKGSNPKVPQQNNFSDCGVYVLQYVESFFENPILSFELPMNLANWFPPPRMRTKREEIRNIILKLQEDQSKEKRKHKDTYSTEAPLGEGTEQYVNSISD

O=C(Nc1ccc(NC(=O)c2ccco2)c(Cl)c1)c1cccc([N+](=O)[O-])c1
inactive: [1] 8.7% | [2] 6.1% | [3] -6.7% | Caspase-3 (Homo sapiens) -0.7% | [4] -0.2%

COc1ccc(C(=O)COC(=O)c2ccc([N+](=O)[O-])s2)cc1OC
inactive: [1] 4.2% | [2] 46.8% | [3] 7.5% | Caspase-3 (Homo sapiens) 14.1% | [4] 6.4%

Cc1cccc(NC(=O)COc2ccc(Br)cc2C)n1
inactive: [1] 1% | [2] 50% | [3] 7.4% | Caspase-3 (Homo sapiens) 20.8% | [4] 11.1%

O=C(Nc1cccc([N+](=O)[O-])c1)c1ccc2c(c1)OCO2
inactive: [1] 29.3% | [2] 38.2% | [4] 9.5%
active: [3] 88% | Caspase-3 (Homo sapiens) 65.1%

COc1ccc(C(CC(=O)c2ccccc2)S(=O)(=O)c2ccccc2)cc1 (stereo not given)
inactive: [1] 25% | [2] 33.4% | [3] 30.3% | Caspase-3 (Homo sapiens) 9% | [4] 4.7%

Fc1ccc(COc2ccc(-c3nnco3)cc2)cc1
inactive: [1] 29%
active: [2] 60.4% | [3] 85.8% | Caspase-3 (Homo sapiens) 67.9% | [4] 65.6%

COCCn1nnnc1C(c1cc2ccc(OC)cc2[nH]c1=O)N1CCc2ccccc2C1 (stereo not given)
inactive: [1] 12.6% | [2] 23% | [3] 2.5% | Caspase-3 (Homo sapiens) 1% | [4] -2%

Cc1cc(C(=O)N/N=C/c2ccc(N3CCOCC3)cc2)c(C)o1
active: [1] 86.9% | [2] 86.6% | [3] 98.6% | Caspase-3 (Homo sapiens) 95.4%
inactive: [4] 49.9%

COc1ccc(/C=C2/SC(=O)N(CCCCCC(=O)Nc3ccccc3C(=O)O)C2=S)cc1
inactive: [1] -4.2% | [2] 0.2% | [3] 2.7% | Caspase-3 (Homo sapiens) -3.8% | [4] 8.6%

COc1ccc2occ(C(=O)c3ccc(N=C(C)N(C)C)cc3)c2c1
active: [3] 73% | Caspase-3 (Homo sapiens) 65.7% | [4] 51.3%
inactive: [1] 44.8% | [2] 42.5%

CCCCCc1ccc(-c2ccc(C(=O)O)cc2)nc1
active: [2] 54.7% | [3] 76.9% | [4] 63.9%
inactive: [1] -2.1% | Caspase-3 (Homo sapiens) 9.2%

Cc1ccc(-n2ncc3c(Nc4cccc(C(=O)O)c4)ncnc32)cc1
inactive: Caspase-3 (Homo sapiens) 44.3%
active: [1] 93.9% | [2] 98.1% | [3] 102% | [4] 83.5%

Cc1cc(N=Nc2ccc3ccccc3c2)ccc1O
active: [1] 98.3% | [2] 98.9% | [3] 102% | Caspase-3 (Homo sapiens) 85.7% | [4] 76.6%

COc1ccc(/C=N/Nc2ccccc2C(=O)O)cc1
active: [1] 97.3% | [2] 97.5% | [3] 103% | Caspase-3 (Homo sapiens) 96% | [4] 97.6%

Oc1ccc(N=Nc2nccs2)c(O)c1
active: [1] 82.3% | [2] 80.3% | [3] 93.9% | Caspase-3 (Homo sapiens) 90.8% | [4] 82.8%

COc1ccccc1OCc1nc2ccccc2s1
active: [1] 96.7% | [2] 97.3% | [3] 102% | Caspase-3 (Homo sapiens) 96% | [4] 95.3%

Cc1cc(NC(=O)c2ccc(F)cc2)ccc1NC(=O)c1ccco1
active: [1] 78.9% | [2] 73.5% | [3] 93% | Caspase-3 (Homo sapiens) 88.6%
inactive: [4] 14.8%

CC(C)CCNC(=O)c1ccc2c(Cl)c3c(nc2c1)CCC3
active: [1] 84.1% | [2] 88.3% | [3] 97.4% | Caspase-3 (Homo sapiens) 57.1% | [4] 52.5%

c1ccc(Nc2nc(-c3ccncc3)cs2)nc1
active: [1] 84.9% | [2] 85.1% | [3] 97.3% | Caspase-3 (Homo sapiens) 84%
inactive: [4] 45.3%

Cc1cccc(NC(=O)c2ccc3ccccc3n2)n1
active: [1] 76.6% | [2] 76.1% | [3] 93.6% | Caspase-3 (Homo sapiens) 65.2% | [4] 51.2%

COCn1c(COc2ccccc2)nc2ccccc21
inactive: [1] 39.7% | [2] 39.5%
active: [3] 76.4% | Caspase-3 (Homo sapiens) 74.2% | [4] 56%

Cc1ccc(F)c(NC(=O)CCc2ccccc2)c1
active: [3] 68.6% | Caspase-3 (Homo sapiens) 60.7%
inactive: [1] 36.4% | [2] 30.4% | [4] 44.8%

Nc1ccc(-c2nnc(-c3ccccc3)o2)cc1
active: [1] 51.2% | [2] 51.4% | [3] 79.5% | Caspase-3 (Homo sapiens) 65.7%
inactive: [4] 35.7%
